# Among all 320,000 compounds or so, about 2,100 (0.66%) were called active. Roughly 53% stayed inconclusive and do not appear here. The call rests on the fitted dose curve; in most records, active means well fitted inhibition curve with a large enough effect in the signal ratio, with a control signal flat (not every such curve was filed as active); inconclusive means small, poorly fitted or top-dose-only effect, or effect the other way, or a change in a side signal; inactive means flat fitted curve, though single readings scatter; the % refers to the signal ratio. Shown is part of a subset that was picked to be rich in actives.
# Assay: qHTS Assay for Lipid Storage Modulators in Drosophila S3 Cells;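 on cell number change: cells counted by Cell Tracker Red CMTPX staining in the red channel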; on lipid storage change, negative = inhibition: on the % scale 0 is the no-effect control and ±100 the full control effect
# Settings: BODIPY lipid droplet fluorescence, 18-24 h, cells fed with added oleic acid; cell number change: measured here: cell count max response; series mostly up to 46.1 µM; lipid storage change, negative = inhibition: at the top concentration
# How it was run: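 Laser-scanning cytometry quantifies lipid droplet accumulation (500–530 nm total intensity; droplet/cell object ratio) in oleic acid-fed (400 uM added) Drosophila S3 cells treated with a concentration series. 20 uM Triacsin C defined 100% inhibition.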
# Potency means the concentration at half of the fitted maximal effect.
Compound,Potency,cell number change [%],"lipid storage change, negative = inhibition",outcome
O=C1NCCCC1C(=O)NCCN1C(=O)CCC1=O (configuration not stated),–,-2.23,–,inactive
COc1ccc(CN(CC(=O)NC2CCCC2)C(=O)CCC(=O)Nc2cc(C)on2)cc1,–,2.01,6.13% (inactive),–
O=S(=O)(NC1CCN(Cc2ccccc2)CC1)c1ccc(Cl)cc1,–,-5.28,0.306% (inactive),–
COc1ccccc1-c1nc(S(=O)(=O)c2ccccc2)c(N2CCOCC2)o1,–,5.82,-22.5% (inactive),–
CCOc1ccc(NS(=O)(=O)c2ccc(C(=O)N3CCCC(C)C3)cc2)cc1 (configuration not stated),–,20.5,18.3% (inactive),–
O=C(c1ccc(Cl)c(F)c1F)N1CCCC1,–,–,–,inactive
Cn1nc(-c2ccc(C(=O)NCCO)cc2)c2ccccc2c1=O,–,-4.78,2.9% (inactive),–
O=C(NC1CCSC1=O)c1ccc(Cl)cc1 (configuration not stated),–,12,–,inactive
COc1cc(NC(=O)c2cc3ccccc3o2)ccc1NC(=O)c1ccco1,0.58 µM (active),2.99,–,–
O=C(NCc1ccc(Cl)cc1)c1cc([N+](=O)[O-])ccc1Cl,–,16.3,-6.86% (inactive),–
Cc1c(OCC(=O)NCC(O)c2ccccc2)ccc2c3c(c(=O)oc12)CCCC3 (configuration not stated),–,-19.4,–,inactive
COc1ccc(C(C(=O)NC2CCCC2)N(Cc2cccnc2)C(=O)Cc2cccs2)cc1OC (configuration not stated),–,6.84,-9.53% (inactive),–
O=C(O)CC(C(=O)Nc1ccc(Cl)cc1Cl)C1CCCO1 (configuration not stated),–,5.73,9.88% (inactive),–
Cc1cc(C)cc(NC(=O)C(=S)NCc2ccccc2)c1,–,9.48,-0.376% (inactive),–
COC(=O)c1sccc1NC(=O)CC1C(=O)NCCN1C(=O)c1c(F)cccc1Cl (configuration not stated),–,12.2,4.81% (inactive),–
Cc1ccc(NS(=O)(=O)c2ccc(-c3ccc(=O)[nH]n3)o2)c(C)c1,–,3.54,–,inactive
CCCNc1c(NS(=O)(=O)c2ccc3c(c2)CCCC3)c(=O)oc2ccccc12,–,-4.72,13.3% (inactive),–
COc1cccc(CN2CC(C(=O)NCCCn3cccn3)CCC2=O)c1 (configuration not stated),–,0.348,-17.1% (inactive),–
O=C(O)c1ccc(NC(=O)C2CC=CCC2C(=O)O)cc1 (configuration not stated),0.184 µM (active),3.62,–,–
Cc1cc(C(=O)N/N=C/c2ccc(Cl)c([N+](=O)[O-])c2)c(C)n1-c1ccc(F)cc1,–,-1.33,14.7% (inactive),–
C/C(=N/NC(=O)c1ccncc1)c1ccccc1,–,-7.04,27.6% (inactive),–
N=c1oc2ccccc2cc1C(=O)Nc1ccc(F)cc1,–,0.805,1.4% (inactive),–
O=C(NCC(=O)N(Cc1ccccc1)C(C(=O)NC1CCCC1)c1ccncc1)c1ccco1 (configuration not stated),–,-25,-5.7% (inactive),–
CCN(C(=O)COC(=O)CCCOc1ccccc1)c1c(N)n(Cc2ccccc2)c(=O)[nH]c1=O,–,-12.5,-0.952% (inactive),–
O=[N+]([O-])c1ccc2c3n([n+]([O-])c2c1)CCN=C3c1ccc(Cl)cc1,–,12.6,8.37% (inactive),–

Compound,Potency,cell number change [%],"lipid storage change, negative = inhibition",outcome
COc1ccc(NC(=O)Nc2nnc(-c3ccco3)s2)cc1,–,3.5,-13.5% (inactive),–
CC1=Nc2ccccc2N=C(NC(=O)CSC(=S)N2CCCCC2)C1c1ccccc1 (configuration not stated),–,11.1,–,inactive
CC1(C)CC(=O)C(CC(=O)NC(=O)NCc2ccccc2)=C(O)C1,–,9.3,0.0826% (inactive),–
Cc1cccc(OC2CCN(Cc3c(C(=O)N4CCCC4)nc4ccccn34)CC2)c1,–,17.9,28.5% (inactive),–
Nc1nc2c(C(=O)N3CCOCC3)nnn2c2ccccc12,–,6.42,5.07% (inactive),–
O=C(CCN1CCCC1)Nc1cccc(Br)c1,–,-0.144,8.6% (inactive),–
CC(=O)c1ccc(OCC(=O)OCC(=O)Nc2sccc2C(N)=O)cc1,3.66 µM (active),-10.9,–,–
CCOc1ccc(N(CC(=O)NCCSCc2ccc(Cl)cc2)S(C)(=O)=O)cc1,9.2 µM (active),-19.8,–,–
O=C(Nc1cccnc1)c1ccc2c(c1)C(=O)N(CC1CCCO1)C2=O (configuration not stated),–,5.85,-113% (inactive),–
CSc1nc(-c2ccc(C)cc2)nc(C(Cl)Cl)n1,–,10.6,7.05% (inactive),–
CCOC(=O)c1sc2nc(C)nc(SCC(=O)N(CC)C3CCS(=O)(=O)C3)c2c1C (configuration not stated),–,-1.32,1.68% (inactive),–
O=C(COc1nsnc1N1CCOCC1)Nc1ccc(Cl)cc1,–,-7.64,-10.2% (inactive),–
O=c1c(Cl)c(Cl)cnn1Cc1ccccc1Cl,14.6 µM (active),-22.7,–,–
NS(=O)(=O)c1ccc(NC(=S)NC(=O)c2cccs2)cc1,–,-5.36,-5.53% (inactive),–
CCOc1ccc(-n2c(N)c(C(=O)NCc3ccco3)sc2=S)cc1,–,1.94,-2.67% (inactive),–
CC1(C)CC(=O)C2=C(C1)OC(N)=C(C#N)C2c1ccsc1 (configuration not stated),–,–,–,inactive
COc1cccc(/C=C2\Sc3ccc(C(=O)NCc4cccnc4)cc3N(C)C2=O)c1,–,-1.61,0.131% (inactive),–
Cc1csc(NC(=O)c2ccc(Cn3nc(C)c(Br)c3C)o2)n1,7.31 µM (active),-7.94,–,–
COc1ccccc1CCC(=O)OCC(=O)Nc1cc(C)nn1-c1ccccc1,–,9.67,17.4% (inactive),–
CCOC(=O)N1CCN(C(=O)C2CCN(S(=O)(=O)c3cc(Cl)ccc3Cl)CC2)CC1,–,-24.4,9.01% (inactive),–
COCCC(=O)NC12CC3CC(CC(C3)C1)C2,–,-7.91,-13.5% (inactive),–
CCc1cc(C(=O)N2CCN(S(=O)(=O)c3ccc(Cl)cc3)CC2)sc1C,11.6 µM (active),6.97,–,–
O=C(Cc1ccccc1)NCC(=O)N/N=C/c1ccc([N+](=O)[O-])s1,16.4 µM (active),17.1,–,–
COc1cccc(C2/C(=C(\O)c3ccc4c(c3)OCCO4)C(=O)C(=O)N2CCN(C)C)c1 (configuration not stated),–,-19.5,10.2% (inactive),–
Clc1ccc(CSc2ccc(-c3ccco3)nn2)cc1,–,–,–,inactive

Compound,Potency,cell number change [%],"lipid storage change, negative = inhibition",outcome
O=C(CSC1=NS(=O)(=O)c2cc(F)ccc2N1)Nc1ccccc1F,–,–,–,inactive [at 0.0737 µM]
Cc1cnc(C(=O)NNC(=O)c2ccc(Br)cc2)cn1,–,–,14.5% (inactive),–
CC(CC(=O)N1CCN(c2ccccc2)CC1)S(=O)(=O)c1ccc2c(c1)NC(=O)CS2 (configuration not stated),–,-1.91,–,inactive
Cc1c(C(=O)N(Cc2ccc(Cl)cc2)C2CCS(=O)(=O)C2)oc2ccccc12 (configuration not stated),9.2 µM (active),-19.8,–,–
CCN(CC)C(=O)Oc1ccc(Cl)c2cccnc12,–,-13.1,4.69% (inactive),–
CCc1cc(=O)oc2c(C)c(OC(C)C(=O)N3CC[C@@]4(O)CCCC[C@H]4C3)ccc12 (some centres not stated),–,14.6,3.29% (inactive),–
CN(Cc1cccc(Cl)c1)C(=O)C1CSC2(C)CCC(=O)N12 (configuration not stated),–,2.85,-14.7% (inactive),–
O=C(O)CCC(=O)Nc1ccc(OCC2CCCO2)cc1 (configuration not stated),–,20.5,-2.25% (inactive),–
CCNC(=O)n1nccc1C(C)Oc1ccccc1 (configuration not stated),–,17.8,7.19% (inactive),–
O=C(NCCN1CCOCC1)c1sc2ccccc2c1Cl,–,-1.8,-5.29% (inactive),–
Cc1cnc(-c2nnc(N(C)C(=O)C3CCOC3)s2)cn1 (configuration not stated),23.1 µM (active),-7.84,–,–
CC(=O)c1nn(-c2ccccc2)cc1C(=O)c1cccc(Br)c1,–,-13.3,18.9% (inactive),–
CC1(C)C(C=C(Cl)Cl)C1C(=O)N(Cc1ccc(Cl)cc1)C1CCS(=O)(=O)C1 (configuration not stated),8.2 µM (active),-12,–,–
O=C(O)c1ccccc1NC(=O)C1CCCO1 (configuration not stated),23.1 µM (active),-12.3,–,–
CC1CC(C)CN(CCCNC(=O)C2CCCN(c3ncnc4c3nc3n4CCCCC3)C2)C1 (configuration not stated),–,27,–,inactive
O=C(O)c1ccc(Sc2nnc(-c3cccc(Br)c3)o2)c([N+](=O)[O-])c1,25.9 µM (active),-23.6,–,–
CC(C)COc1ccc(CSCCNC(=S)Nc2ccccc2)cc1,–,–,-21% (inactive),–
COc1ccc2nc(SCC(=O)NC3CCCCC3)[nH]c2c1,–,19.4,–,inactive
COC(C#CCCN(C)C)(c1ccccc1)c1ccccc1,–,-1.59,14.8% (inactive),–
Cc1cc(Cl)c(Cl)cc1S(=O)(=O)NCCCn1ccnc1,6.51 µM (active),-5.8,–,–
COc1cccc(CNC(=O)CCCCCn2c(=S)[nH]c3ccc(N4CCOCC4)cc3c2=O)c1,–,4.01,–,inactive
CCOc1ccc(CCNC(=O)c2cc(C)on2)cc1OCC,–,4.47,14.1% (inactive),–
CC(C)(C)Nc1c(-c2ccc(O)cc2)nc2ccc(Cl)cn12,–,20.8,-6.34% (inactive),–
Cc1ccc(S(=O)(=O)C(CCC(=O)N2CCOCC2)S(=O)(=O)c2ccc(C)cc2)cc1,–,-12.5,11.4% (inactive),–
CCCNC(=O)c1cccc(Br)c1,–,–,–,inactive

Compound,Potency,cell number change [%],"lipid storage change, negative = inhibition",outcome
CC1=[N+](CC(=O)NC(C)(C)C)CCc2ccccc21,–,-0.377,-0.327% (inactive),–
Cc1noc(C)c1S(=O)(=O)N1CCC(C(=O)Nc2ccc(OC(F)(F)F)cc2)CC1,18.4 µM (active),-15.1,–,–
COc1ccccc1NC(=O)CC1C(=O)Nc2ccccc2N1C(=O)c1ccccc1 (configuration not stated),–,5.14,-3.67% (inactive),–
Cc1cc(C)nc(N2CCC(C(=O)O)CC2)n1,–,–,–,inactive
CC1CCC(NC(=O)COC(=O)c2cccnc2Cl)CC1 (configuration not stated),–,–,-3.37% (inactive),–
COC(=O)c1cn(NC(=O)/C=C/c2ccc(OC)c(OC)c2)c(=O)c2ccccc12,–,-14.9,-1.77% (inactive),–
CC1=C(C)CC(C(=O)NNC(=O)c2csc(C)c2C)C(C(=O)O)C1 (configuration not stated),–,-1.11,5.9% (inactive),–
CCC(C)Sc1ccc([C@H]2N[C@@](Cc3ccccc3)(C(=O)OC)[C@H]3C(=O)N(C)C(=O)[C@@H]23)cc1 (some centres not stated),–,17.3,-6.01% (inactive),–
CC(C)(C)NC(=O)NC(=O)CN1CCCc2ccccc21,–,-16.4,-1.35% (inactive),–
CCOC(=O)C1CCN(c2nc(-c3ccc(C)cc3)nc3ccccc23)CC1,–,-12.1,–,inactive
CCc1cccc(NC(=O)CCCN2C(=O)C(c3ccccc3)Oc3cccnc32)c1 (configuration not stated),20.6 µM (active),12,–,–
CC1(O)CC(=O)N(c2ccccc2)O1 (configuration not stated),–,5.56,–,inactive
O=C(NNc1c2ccccc2nc2ccccc12)c1ccc(O)cc1,16.4 µM (active),-16.9,–,–
COCCN1Cc2cccc(C(=O)NC(C)CCc3ccco3)c2C1=O (configuration not stated),–,4.03,7.18% (inactive),–
CC(C)CNC(=O)CC1Nc2ccccc2NC1=O (configuration not stated),10.3 µM (active),-19.4,–,–
COc1ccc(CCNC(=O)COc2ccc(S(=O)(=O)NC(C)C)cc2Cl)cc1OC,–,–,–,inactive
Cc1ccc(-n2c(C)cc(/C=N/NC(=O)c3ccncc3)c2C)cc1C,–,–,–,inactive
O=C(C1COc2ccccc2O1)N1CCN(c2ccccc2O)CC1 (configuration not stated),–,-2.02,37.9% (inactive),–
CN1/C(=C/C=C(C#N)C#N)C(C)(C)c2ccccc21,7.31 µM (active),7.31,–,–
Cc1ccc2c(c1)[C@@H]1CN(C)CC[C@@H]1N2S(=O)(=O)c1ccc([N+](=O)[O-])cc1,–,-4.89,3.92% (inactive),–
Cc1cc(C)nc(SCC(N)=O)n1,–,14.6,4.3% (inactive),–
O=C1c2cccc3cccc(c23)C(=O)N1c1cccnc1,–,-10.8,-3.65% (inactive),–
CC(=O)Nc1c(O)nc(SCC(=O)N2CCCCC2)[nH]c1=O,–,-10.1,–,inactive
O=C(Nc1ccccc1N1CCCCC1)c1ccc(-c2ccc(Cl)cc2)o1,14.6 µM (active),1.36,–,–
